Screening results from PubChem.
HPGD block: inhibitors of human 15-hydroxyprostaglandin dehydrogenase (HPGD) | P15428 | purified HPGD, NADH fluorescence kinetic, PGE2 substrate | Potency, µM, for the others: at the highest dose activity change, negative = inhibition, usual class: inhibitors | hit rate 4.3% among 150,000; active = well fitted inhibition curve with a large enough effect, not every such curve was filed as active; inconclusive = small, poorly fitted or top-dose-only effect, or another doubt; inactive = no such curve, though single readings can be large or run the other way; also: potency is read from the fitted curve at half-maximal effect
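20 nM HPGD preincubated 15 min at room temperature with compound in 50 mM Tris-HCl pH 8, 0.01% Tween 20. Started with 1 mM NAD+ and 30 uM prostaglandin E2; NADH fluorescence (360/450 nm) read 5 times over 30-s intervals, last minus first.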
ALDH1A1 inh: ALDH1A1 (human) enzyme inhibition | Purified ALDH1A1, NADH fluorescence, propionaldehyde substrate | Potency, µM (doses to about 75.3 µM), for inactives: at the highest dose activity, negative = inhibition, most hits filed as inhibitors | hit rate 7.3% among 220,000 | AID 1030; active = well fitted inhibition curve with a large enough effect, not every such curve was filed as active; inconclusive = small, poorly fitted or top-dose-only effect, or another doubt; inactive = no such curve, though single readings can be large or run the other way;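 also: potency is read from the fitted curve at half-maximal effect; plate controls were no enzyme wells and a reference inhibitor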
PNC inhibitor: perinucleolar compartment assembly inhibition. PC3M PTB-GFP, PNC prevalence imaging, 16 h; hits give low values. activity change (PNC), negative = inhibition, % at 10 µM. hit rate 3.1% among 140,000;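 active = readout at or below -70, meaning at least 70% loss of cells showing the perinucleolar compartment, a nuclear body marking cancer cells; inconclusive = readout between -30 and a set limit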;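 also: plate controls were DMSO wells for no effect and camptothecin positive control wells for full effect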
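PC3M cells stably expressing PTB-GFP, 750–1000 cells/well, treated 16 h at 37 °C with compound (23 nl of library stock), in duplicate. After paraformaldehyde fixation and Hoechst stain, imaged at 20x; PNC prevalence scored by image analysis.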
IMPase Li cell: membrane-permeable IMPase blocker, potentiated with lithium; Potency, µM (top dose mostly 59.4 µM), without a hit: at the top dose activity, negative = IMPase inhibition, most hits filed as inhibitors; AID 1457; CHO-M1 cells, IP1 TR-FRET (IP-One), carbachol + lithium; hit rate 0.35% among 210,000;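 also: IP1 builds up when IMPase is blocked and the TR-FRET signal falls; potency is read from the fitted curve at half-maximal effect; plate controls were basal vehicle for no effect and high inhibitor control for full effect; nearly all actives have a fitted effect of over 50% in size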
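Readout is a homogeneous TR-FRET IP1 immunoassay (Ex 320, Em 665 and 620), where raised cytosolic IP1 lowers signal. Cells were CHO-M1 treated 30 min at 37C with test compounds plus a little lithium; AC50 values came from Hill-equation fitting.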
12-hLO inh: 12-hLO (ALOX12) enzyme inhibition. Potency, µM (titrated, usually from 57.1 µM), for inactives: at the top dose activity change, negative = inhibition, actives largely listed as inhibitors. hit rate 0.12% among 150,000. purified 12-hLO, xylenol orange hydroperoxide absorbance. P18054; also: potency is read from the fitted curve at half-maximal effect; nearly all actives have a fitted effect of over 55% in size
Target sequence (P18054 whole entry, looked up): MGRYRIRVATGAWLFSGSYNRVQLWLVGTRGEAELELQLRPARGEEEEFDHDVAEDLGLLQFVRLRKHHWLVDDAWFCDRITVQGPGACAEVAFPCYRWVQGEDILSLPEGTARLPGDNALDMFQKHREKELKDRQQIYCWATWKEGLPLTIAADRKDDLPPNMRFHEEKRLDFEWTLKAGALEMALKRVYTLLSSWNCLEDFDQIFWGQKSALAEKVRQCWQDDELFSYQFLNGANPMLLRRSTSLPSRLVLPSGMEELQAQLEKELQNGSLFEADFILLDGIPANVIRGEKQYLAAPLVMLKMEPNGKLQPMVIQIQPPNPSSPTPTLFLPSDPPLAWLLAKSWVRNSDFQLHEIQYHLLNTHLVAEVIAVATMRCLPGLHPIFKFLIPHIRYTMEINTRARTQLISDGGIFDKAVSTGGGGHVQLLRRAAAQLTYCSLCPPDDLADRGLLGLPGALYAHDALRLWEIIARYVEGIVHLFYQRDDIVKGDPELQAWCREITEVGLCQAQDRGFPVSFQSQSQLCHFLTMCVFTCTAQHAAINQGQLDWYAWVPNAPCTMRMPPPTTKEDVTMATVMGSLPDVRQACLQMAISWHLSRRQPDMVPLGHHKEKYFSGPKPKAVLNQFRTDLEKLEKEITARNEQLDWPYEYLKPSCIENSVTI
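Purified human 12hLO (150 nM), preincubated 15 min with compound, then 40 uM arachidonic acid for 30 min, room temperature, Hepes pH 7.0 with 0.01% Triton X-100. Hydroperoxide detected by ferrous iron/xylenol orange; 573/405 nm absorbance ratio gives reaction progress.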
IMPase cell inh: IMPase inhibition in cells; 120,000 tested, under 10 active; inhibition (IP1 accumulation), % at 46.1 µM; CHO-M1 cells, IP1 accumulation, HTRF TR-FRET ratio; active = well fitted curve in the direction sought with a large enough effect in the signal ratio, not every such curve was filed as active; inconclusive = small, poorly fitted or top-dose-only effect, or a change in a side signal; inactive = no such curve, though single readings can be large or run the other way; the % refers to the signal ratio;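 also: cells stimulated with carbachol in lithium chloride buffer; plate controls were DMSO basal wells for no effect and reference inhibitor wells for full effect; higher means more IMPase inhibition seen as more IP1 and lower FRET ratio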
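Carbachol-driven Gq signalling in CHO-M1 cells (2000/well) generates IP1. Compounds that block IMPase raise IP1 and so reduce the FRET signal from Eu-anti-IP1 and d2-IP1 after a 10 min room-temperature lysis.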
Active calls of the source: *; u = inconclusive; x = no result shown; [ ] = remark or other dose. In the library only some 11% were active in any assay of this set; here they are far more common. Unless noted, calls follow the shape of the dose curve; as a rule, active = well fitted curve in the direction sought with a large enough effect; inconclusive = small, poorly fitted or top-dose-only effect, or another doubt; inactive = no such curve, though single readings can be large; an effect the other way counts as inactive or inconclusive. Unless noted, % is scaled to controls: 0 for no effect and ±100 for the full control effect.

SMILES	HPGD block	ALDH1A1 inh	PNC inhibitor	IMPase Li cell	12-hLO inh	IMPase cell inh
CCc1ccc(-c2nc(CN3CCC(C(=O)NCc4ccccc4OC)CC3)c(C)o2)cc1	-9%	u	-98*	-2%[38.3 µM]	-6%	u
COc1ccc(Cl)cc1NC(=O)C(=O)NCc1ccc(Cl)cc1	x	x	x	x	x	5
COc1cccc([C@@H]2Oc3ccc(OC)cc3C[C@H]2O)c1	-10%	7%	x	10%	x	x
CCC(=O)N1CCCc2cc(S(=O)(=O)N3CCN(c4ccccc4F)CC3)ccc21	-12%	14µM*	-12	12%[38.3 µM]	1%	11
O=c1c2c(nc3nc(Cc4ccccc4)[nH]n13)CCC2	-18%	-9%	-90*	21%[38.3 µM]	3%	4
CO[C@H]1C[C@@H]2C[C@H](O)C[C@@H](CC(=O)O[C@@H](/C=C\CC(C)C)C[C@@H]3CC[C@H](C)[C@@H](C1)O3)O2	x	8%[13.5 µM]	x	x	x	x
O=C(O)c1ccc(COc2c(F)c(F)c(F)c(F)c2F)o1	-15%	8%	-100*	2%	-4%	-8
COC(=O)C(Sc1nc(C)cc(C)c1C#N)c1ccccc1 (stereo not drawn)	-6%	5%	61	8%[38.3 µM]	-11%	12
CCOC(=O)c1ccc(-n2c(CN3CCC(C(N)=O)CC3)nc3ccc([N+](=O)[O-])cc3c2=O)cc1	x	8.9µM*	x	19%	x	x
CCOC(=O)NC(=O)COC(=O)c1ccc(O)cc1	x	7%	x	5%	x	x
CN(Cc1cc(Br)cc(Br)c1N)C1CCCCC1	-10%	2%	x	8%	-5%	x
Cc1cccc(NC(=O)c2onc3c2CCCC3)c1C	-12%	-8%	-27	15%[38.3 µM]	-4%	6
COc1ccc(Br)cc1C1CC(=O)N2CN(Cc3ccccc3)CSC2=C1C#N (stereo not drawn)	7.1µM*	0.11µM*	31	8%[38.3 µM]	-30%	1
COc1ccc(Cc2nc(=S)[nH][nH]2)cc1Br	x	6.3µM*	x	5%	x	x
CCCn1c(SCC(=O)N2CCc3ccccc32)nnc1-c1ccco1	-13%	u	-12	-2%[38.3 µM]	0%	-1
COCC(O)CSc1c([N+](=O)[O-])nc(C)n1Cc1ccc(OC)c([N+](=O)[O-])c1 (stereo not drawn)	-4%	25µM*	u	4%	4%	-1
COC(=O)[C@@]1(Cc2ccccc2)[C@H]2c3cc(C(=O)N4CCCC4)n(Cc4c(CO)[nH]cc(C)c4=O)c3C[C@H]2CN1C(=O)c1ccccc1	-21%	-2%	x	-7%	0%	x
Nc1nc(N)c(N=Nc2ccc(C(=O)O)c(O)c2)c(N)n1	u	-7%[13.5 µM]	x	2%	-4%[11.4 µM]	x
COCC(C)NC(=O)c1cc(-c2ccc(OC)c(OC)c2)on1 (stereo not drawn)	-11%	10%	-83*	9%[38.3 µM]	-1%	4[1.84 µM]
CC1CCCN(C(=O)CSc2cnc3ccccc3n2)C1 (stereo not drawn)	4.5µM*	28µM*	10	3.2µM*	-4%	u
N[C@@H](CSc1nc2ccccn2c1[N+](=O)[O-])C(=O)O	-9%	11%[13.5 µM]	x	11%	9%[11.4 µM]	x
OCCN1CCN(C(c2cccs2)c2ccc3cccnc3c2O)CC1 (stereo not drawn)	3.5µM*	1.3µM*	21	-3%[38.3 µM]	14µM*	15
CCCN(CCC)C(=O)c1ccc2c(c1)OCO2	25µM*	4%	24	0%	-3%	12
O=C(c1cc2c(s1)-c1ccccc1OC2)N1CCN(c2ccccc2)CC1	u	u	-16	7.9µM*	-11%	u
Cc1ccc(C)c(NC(=O)CNS(=O)(=O)c2ccccc2)c1	-4%	-1%	-80*	3%[38.3 µM]	-1%	-11
SMILES	HPGD block	ALDH1A1 inh	PNC inhibitor	IMPase Li cell	12-hLO inh	IMPase cell inh
CC1(CCc2ccccc2)NC(=O)N(Cc2nnc(-c3ccccc3Br)o2)C1=O (stereo not drawn)	-8%	13%	-22	1%[38.3 µM]	0%	3
CCCCC(=O)Nc1cccc(NC(=O)c2cccc([N+](=O)[O-])c2)c1	x	-1%	x	2%	x	x
CC(OC(=O)c1ccc(Cl)c(S(=O)(=O)N2CCc3ccccc32)c1)C(=O)Nc1ncc(Cl)cc1Cl (stereo not drawn)	-15%	25µM*	u	-2%	4%	1
O=S(=O)(c1ccccc1)N1CCC[C@@]2(CCN(c3cccc(-c4ccccc4)c3)C2)C1	-11%	-5%	x	3%	-17%	x
COc1ccc(Cl)cc1NC(=O)CN(C)CC(=O)Nc1ccccc1N1CCOCC1	x	-4%	x	2%	x	x
C/C(=N\NC(=O)c1cccc(N/N=C(\C)c2ccco2)c1)c1ccco1	x	u	x	15%	x	x
CC1(C)Cc2nc3sc(C(=O)O)c(N)c3cc2CS1	x	-11%	x	-2%	x	x
C=CCOC(=O)C1=C(C)NC(=S)NC1/C=C/c1ccccc1 (stereo not drawn)	-18%	0.045µM*	7	28%[38.3 µM]	u	4
COc1ccc(NC(=O)C2CCN(C(=O)c3ccc(OC)cc3)CC2)cc1	-10%	-4%	28	34%[38.3 µM]	13%	5
COc1ccc(C2CC(=O)c3c(O)cc(O[C@H]4OC(COC5OC(C)C(O)C(O)[C@@H]5O)C(O)C(O)C4O)cc3O2)cc1O (stereo partly drawn)	-11%	9%	x	0%	1%	x
CC1=NN(c2ccccc2)C(=O)/C1=C\N1CC(C)OC(C)C1 (stereo not drawn)	-2%	25µM*	33	-13%[38.3 µM]	0%	-14
COc1cccc(CN(C(=O)Cn2nnc(-c3ccccc3F)n2)C(C(=O)NC(C)(C)C)c2ccncc2)c1 (stereo not drawn)	x	24µM*	x	7%	x	x
CCC1=C2CC[C@H]3C(=O)NC(=O)[C@H]3[C@H]2[C@@]2(C)C(=NCC3CC3)OC(=O)N2C1=O	-10%	5%	x	-4%	-5%	x
O=C1CC(Sc2cccs2)C(=O)N1c1ccccc1 (stereo not drawn)	x	13µM*	x	x	x	x
CC(=O)OCC1OC(c2cc(C)cc(C)c2)C=CC1OC(C)=O (stereo not drawn)	x	6%[13.5 µM]	x	x	x	x
COC(=O)c1cc(C(=O)Nc2nnc(CC(C)(C)C)s2)cc([N+](=O)[O-])c1	16µM*	25µM*	-8	-3%	6%	-2
COc1ccc2[nH]c3c(=O)n(CCCCC(=O)N4CCCC4)c(=S)[nH]c3c2c1	4.5µM*	-7%	u	-12%[38.3 µM]	-8%	-18
C/C(=N\NS(=O)(=O)c1ccc([N+](=O)[O-])cc1)c1ccc(NC(=O)c2ccco2)cc1	x	25µM*	x	0%	x	x
COc1cc(/C=C2/C(=O)CNC2=O)ccc1O	x	13µM*	x	44%	x	x
CCOC(=O)O[C@]1(C(=O)COC(=O)CC)CC[C@@H]2[C@@H]3CCC4=CC(=O)C=C[C@@]4(C)[C@H]3[C@H](O)C[C@]21C	-6%	4%[20.9 µM]	x	14%	-1%[25.6 µM]	2[20.6 µM]
COc1ccc(-c2nc3c(c4c2CC(C)OC4)CN(CCC(C)C)CC3)cc1 (stereo not drawn)	x	-10%[13.5 µM]	x	x	x	x
O=C(NN1CCN(Cc2ccccc2)CC1)c1ccc(N2CCOCC2)c([N+](=O)[O-])c1	x	2.2µM*	x	-4%	x	x
COc1cc(/C=N/NS(=O)(=O)c2ccc(C)cc2)ccc1OCc1ccc(C(=O)O)cc1	x	u	x	3%	x	x
COc1cc(OC)c(OC)cc1CNC1CCCCCC1	-9%	-14%	-3	35%[38.3 µM]	-4%	9
O=C(CSc1nnc(-c2ccncc2)n1-c1ccc(F)cc1)NC(=O)NCc1ccco1	-17%	25µM*	56	17%	-1%	0
Cc1ccc(S(=O)(=O)NNC(=O)NC23CC4CC(CC(C4)C2)C3)cc1	2%	-5%	13	-3%	-1%	x
C=CCCC	-3%	8%	x	-12%	-1%	x
